Compound activity (PubChem BioAssay)
In the library only some 0.71% were active in any assay of this set; here they are far more common.
cardiac RTF act: increases calcium sensitivity of human cardiac regulated thin filaments | P19429+P45379 | IANBD-labeled TnC RTF fluorescence at EC20 calcium; 0% EC20 calcium, 100% full calcium | activation, % at 7.2 µM | 0.24% of 340,000 active;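 active means activation above the mean over all tested compounds plus 3 SD, cut at about 30% in these data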;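 further: rise in fluorescence read as greater calcium sensitivity of cardiac thin filaments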
IDE act: boosts human insulin-degrading enzyme activity in HEK cells. P14735. FAbeta-B cleavage, fluorescence polarization; 0% vehicle, 100% cell-free pure enzyme wells. activation, % at 5.96 µM. 0.073% of 340,000 active;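 active means activation above the mean of all tested compounds plus 3 SD, set per screening campaign, cut at about 17% in these data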
Target sequence (P14735 whole entry, looked up): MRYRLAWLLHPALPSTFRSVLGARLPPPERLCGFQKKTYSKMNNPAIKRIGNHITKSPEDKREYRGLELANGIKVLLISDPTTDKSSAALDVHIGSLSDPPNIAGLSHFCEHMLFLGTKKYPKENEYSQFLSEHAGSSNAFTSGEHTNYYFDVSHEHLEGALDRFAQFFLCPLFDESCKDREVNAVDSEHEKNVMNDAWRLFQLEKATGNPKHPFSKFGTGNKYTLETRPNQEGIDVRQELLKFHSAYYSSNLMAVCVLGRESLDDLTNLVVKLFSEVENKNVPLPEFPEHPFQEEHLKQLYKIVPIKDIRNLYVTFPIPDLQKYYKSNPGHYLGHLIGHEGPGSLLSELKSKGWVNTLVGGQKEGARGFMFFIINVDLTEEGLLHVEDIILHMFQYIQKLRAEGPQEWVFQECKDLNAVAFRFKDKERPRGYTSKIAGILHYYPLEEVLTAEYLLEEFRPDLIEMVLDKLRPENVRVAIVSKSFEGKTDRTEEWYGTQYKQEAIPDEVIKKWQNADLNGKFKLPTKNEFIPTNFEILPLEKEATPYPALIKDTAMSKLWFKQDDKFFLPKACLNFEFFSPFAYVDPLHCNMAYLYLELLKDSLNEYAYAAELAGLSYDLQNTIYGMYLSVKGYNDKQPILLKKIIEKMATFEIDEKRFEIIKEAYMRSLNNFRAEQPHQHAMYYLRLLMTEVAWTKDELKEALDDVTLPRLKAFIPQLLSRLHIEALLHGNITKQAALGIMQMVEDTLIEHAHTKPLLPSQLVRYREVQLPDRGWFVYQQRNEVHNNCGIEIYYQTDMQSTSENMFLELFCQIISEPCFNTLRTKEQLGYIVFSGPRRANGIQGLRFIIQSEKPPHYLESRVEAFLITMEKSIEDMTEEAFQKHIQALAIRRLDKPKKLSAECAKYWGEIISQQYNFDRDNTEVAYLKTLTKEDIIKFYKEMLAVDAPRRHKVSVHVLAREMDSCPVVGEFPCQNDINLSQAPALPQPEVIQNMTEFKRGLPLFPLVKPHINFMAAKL
Cardiac RTF inh: cardiac RTF calcium desensitization | P19429+P45379 | IANBD-labeled cardiac RTF, Ca2+ fluorescence | inhibition, % at 7.15 µM | 0.12% of 340,000 active;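 active means inhibition above the mean inhibition of all tested compounds plus 3 SD, cut at about 17% in these data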;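 further: assay run at fixed EC70 calcium of 1.6 mM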
IDE inh: cellular human IDE inhibition; P14735; HEK cells, FAbetaB cleavage, fluorescence polarization; inhibition, % at 5.59 µM; 0.41% of 320,000 active; AID 434962;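 active means percent inhibition above the average of all tested compounds plus 3 SD, set per screening campaign, cut at about 16% in these data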;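 further: IDE supplied by intact live HEK cells; FP after avidin binding of uncleaved biotin substrate so inhibition keeps polarization high; 0% = DMSO wells and 100% = 60 µM reference IDE inhibitor Ii1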
IDE cell inh cf: cellular human IDE inhibition, confirmation. HEK cells, FAbetaB cleavage, fluorescence polarization. inhibition, % at 5.59 µM. 51% of 1,200 active. AID 435028. shares compounds with IDE inh;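 active means mean inhibition across triplicate wells above the cutoff set by the earlier primary insulin-degrading enzyme screen, cut at about 16% in these data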;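 further: 0% = DMSO wells and 100% = 60 µM reference IDE inhibitor Ii1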
HEK293 tox: counter-screen for IDE inhibitors: cytotoxicity in HEK cells; 28% of 1,200 active; inhibition, % at 5.59 µM; shares compounds with IDE inh; AID 449730; HEK293 cytotoxicity, ATP luminescence; in the data active means inhibition above about 22%;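 further: 0% = vehicle wells and 100% = reference cytotoxic drug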
Active calls of the source: *; i = inactive; nt = no result given; + = active, no number.

SMILES | cardiac RTF act | IDE act | Cardiac RTF inh | IDE inh | IDE cell inh cf | HEK293 tox
C=CCN1C(=O)/C(=C/c2ccc(O)cc2)S/C1=N/c1nccs1 | 0.9 | -111.3 | -5.2 | 118.6* | 93.5* | 20.1
O=c1[nH]c2ccccc2c(O)c1O | 1.3 | -46.8 | -2.3 | 62.1* | 64.7* | 18.5
Nc1nnnn1/N=C/c1cc(Cl)ccc1O | 3.6 | -8.7 | -15.4 | 8.9 | nt | nt
CC(C)c1nnc(NC(=O)C2CCCN(C(=O)Nc3ccc(F)cc3)C2)s1 (configuration not stated) | -6.4 | 3.8 | -16.3 | 0.1 | nt | nt
Cc1ccc(C)n1-c1sc2c(c1C(=O)O)CCCC2 | -6.2 | -1.4 | -13.9 | 3.7 | nt | nt
N#CC1=C(N)SC(N)=C(C#N)C1c1c(Cl)cccc1Cl | 11.0 | -5.5 | -36.0 | 0.7 | nt | nt
CCOC(=O)c1c(NC(=O)COC(=O)CNC(=O)c2ccco2)sc(C(C)=O)c1C | -10.9 | -6.8 | 13.8 | 17.5* | 9.1 | 5.5
COc1cccc2sc(Nc3nc4ccc(NC(C)=O)cc4s3)nc12 | -0.5 | -16.2 | 7.2 | 23.6* | 6.6 | 117.5*
COc1cc2oc(=O)cc(-c3ccc(-c4ccc(CO)cc4)cc3)c2c(OC)c1OC | -0.1 | 3.0 | -6.2 | nt | nt | nt
O=C(CNC(=O)C1COc2ccccc2O1)N/N=C\c1ccc(Br)cc1 (configuration not stated) | 4.4 | 2.8 | 2.9 | 3.0 | nt | nt
CC(C)(C)C(=O)/C=c1\[nH]c(=O)/c(=C\c2ccc(F)cc2)s1 | 1.6 | -2.0 | -3.2 | -3.3 | nt | nt
Cc1ccc[n+](-c2[nH]c(=O)sc2/C=N/N=C(\[O-])CCn2c3ccccc3c3ccccc32)c1 | 0.0 | 6.1 | -8.0 | -4.5 | nt | nt
CCc1ccc(Nc2n[n+](-c3ccccc3)c(-c3ccc(OCc4ccccc4)cc3)s2)cc1 | 2.0 | -1.8 | -4.3 | 0.7 | nt | nt
C[C@]12C(=O)N(c3ccc(Br)cc3)C(=O)N1[C@H]1c3ccccc3OC[C@@H]1[C@H]2c1ccccc1 | 0.1 | 3.1 | -10.1 | -5.5 | nt | nt
COc1cc(/C=C/C(=O)c2ccc(NS(=O)(=O)c3ccc(C)cc3)cc2)cc(OC)c1O | 1.7 | -23.3 | -7.3 | 26.6* | 55.9* | 44.7*
O=C1N/C(=C/c2ccc(N3CCCC3)cc2)C(=O)N1c1ccccc1 | 5.9 | -7.0 | -8.4 | 11.8 | nt | nt
CCN(CC)c1ccc2cc(-c3nc4ccccc4[nH]3)c(=O)oc2c1 | + | 25.4* | i | 39.1* | 25.9* | 50.4*
CC(=O)Sc1nc(-c2ccccc2)[nH]c1S(=O)(=O)c1ccc(C)cc1 | nt | nt | nt | 17.1* | -1.9 | 5.3
O=C1CC(c2ccco2)CC2=C1C=Nc1ccccc1N2 (configuration not stated) | -3.9 | -0.7 | -18.3 | 7.7 | nt | nt
COc1cccc(CNC(=O)C2CCCN(C(=O)c3ccc(Cl)cc3)C2)c1 (configuration not stated) | -0.6 | 3.0 | -10.4 | -3.0 | nt | nt
COC(=O)CCCCCCCCC(O)CN1CCCCC1 (configuration not stated) | 6.1 | -1.8 | -7.6 | 1.8 | nt | nt
CCC(=O)N1CCN(c2nc(-c3ccc(Cl)cc3)cs2)CC1 | -1.9 | -15.2 | 4.4 | 17.9* | 9.8 | 18.6
COc1ccc2nc(NC(=O)CN(c3ccc(C)cc3)S(=O)(=O)c3c(C)nn(C)c3C)sc2c1 | 4.5 | -0.7 | -5.2 | 16.4* | 4.8 | 15.3
Cc1ccc2nc(N3CCN(Cc4nnnn4Cc4ccccc4)CC3)c(C#N)cc2c1 | -2.4 | -7.8 | 2.6 | 21.0* | 0.2 | 11.1
CN(C)c1ccc(C2C=C(c3ccc(Cl)cc3OC(F)F)Nc3ncnn32)cc1 (configuration not stated) | 29.0 | -22.1 | -8.2 | 21.0* | 28.3* | 60.7*
SMILES | cardiac RTF act | IDE act | Cardiac RTF inh | IDE inh | IDE cell inh cf | HEK293 tox
Cc1ccc2nc(/C(C#N)=C/c3ccccc3C(=O)O)[nH]c2c1 | 0.7 | 6.6 | -11.6 | 2.0 | nt | nt
Cc1cc(=O)[nH]c(/N=C(\N)Nc2cccc3ccccc23)n1 | 5.1 | -34.6 | -4.1 | 16.4* | 7.1 | 13.3
Fc1cccc(C[n+]2csc3ccccc32)c1 | 1.2 | -38.2 | -1.8 | 22.4* | 10.7 | 12.4
OCCNc1nnc(-c2ccccc2)c(-c2ccccc2)n1 | -3.8 | -4.3 | -1.5 | -0.5 | nt | nt
CC1CCN(C(=O)Cn2c3ccccc3c3nc4n(c(=O)c32)CCS4)CC1 | -6.2 | -1.0 | -7.1 | -1.4 | nt | nt
O=C(C1=NN(c2ccccc2)C2C(=O)N(c3ccccc3)C(=O)C12)c1ccccc1 (configuration not stated) | 33.1* | -19.7 | -32.5 | 18.7* | 23.1* | 12.0
O=C(Nc1cccc(F)c1)Nc1ccnn1C1CCN(C(=O)c2ccccn2)CC1 | 4.7 | 5.2 | -6.8 | -3.2 | nt | nt
CN1CC=C2C(C#N)=C(N)C(C#N)(C#N)[C@H](c3cccc(Cl)c3)C2C1 (some centres not stated) | 26.6 | -4.0 | -33.6 | 2.0 | nt | nt
CCc1ccc(C(=O)/C=C2\Sc3ccccc3NC2=O)cc1 | 1.1 | -2.3 | 2.8 | 18.4* | 2.5 | 8.9
O=C(Nc1nc2c(s1)CN(Cc1ccccc1)CC2)C1CCC1 | 1.4 | -0.6 | 8.3 | 10.7 | nt | nt
COc1ccc(N=C(C)C2=C(O)c3ccccc3C2=O)cc1 | -0.8 | -5.1 | -17.5 | 17.9* | 7.3 | 15.6
Cc1ccc(N=Cc2sc(O)c3ccccc23)cc1 | 26.6 | -24.2 | -40.8 | 36.4* | 57.4* | 11.2
Cc1cc(OCC(=O)Nc2ccc(Br)cc2)cc2c1C(=O)CC(C)(C)O2 | nt | nt | nt | 16.8* | -0.3 | 22.0
COc1cccc2sc(Nc3nc(-c4ccncc4)cs3)nc12 | -1.8 | -7.8 | -8.0 | 17.3* | 4.1 | 60.7*
C/C(CC(=O)Nc1cccc(C(F)(F)F)c1)=N\NC(=O)C1CCCCC1 | -2.4 | -3.5 | 6.7 | 5.3 | nt | nt
CC(=O)Oc1c(-c2ccco2)oc2ccccc2c1=O | 7.6 | -94.7 | -7.3 | 76.6* | 103.7* | 8.1
COc1ccc(/C=c2\s/c(=C/C(=O)c3ccc(C)cc3)[nH]c2=O)cc1OC | 30.1* | -98.4 | -42.0 | 79.5* | 78.4* | 7.3
CCC(=O)N1CCc2cc(S(=O)(=O)N3CCN(c4cc(Cl)ccc4C)CC3)ccc21 | -3.0 | 8.6 | 0.1 | 1.4 | nt | nt
Cc1nc2c(ccc3nc(NC(=O)c4ccc5c(c4)OCCO5)sc32)s1 | 2.6 | -21.4 | 2.4 | 18.8* | 5.6 | 31.3*
Cc1ccc(CCNC(=O)Cc2ccc(NC3=NC4CS(=O)(=O)CC4S3)cc2)cc1 (configuration not stated) | 0.8 | -21.4 | -0.6 | 17.1* | 7.5 | 6.5
CN(C(=O)c1cccc(Br)c1)C1CCS(=O)(=O)C1 (configuration not stated) | -1.3 | 3.2 | -14.0 | -2.9 | nt | nt
CC[n+]1c(/C=C/C=C/N(C(C)=O)c2ccccc2)sc2cc(OC)ccc21 | nt | nt | nt | 40.5* | 34.9* | 63.5*
